Experimental data from PubChem BioAssay (Tox21).
Results filed as inconclusive are left out. A number with no mark means an inactive call. Active and inactive are the calls of the source. The call rests on the fitted dose curve; in most records, active means well fitted cell-killing curve with a large enough effect in the repeat runs; inconclusive means weak or mixed curves; inactive means flat fitted curve, though single readings scatter.

test: qHTS RealTime-Glo MT Cell Viability Assay in HepG2 cells - 24 hour (AID 1224867); settings: RealTime-Glo luminescence; series mostly up to 76.8 µM; activity change, negative = cytotoxicity: at the top concentration; further: nearly all actives have a fitted effect of over 50% in size
Text: U.S. Tox21 Program National Center for Advancing Translational Sciences [NCATS] NIH Chemical Genomics Center [NCGC] U.S. Environmental Protection Agency [EPA] National Institutes of Environmental Health Sciences [NIEHS] National Toxicology Program [NTP] U.S. Food and Drug Administration [FDA] Tox21 Assay Overview: Measure of cell viability is critical in the cell-base assay. Analysis of cell viability is necessary for the characterization of cell responses to cytotoxic drugs and environmental stress. A RealTime-Glo MT Cell Viability Assay to monitor cell viability in real time of continues cell culture during 40 hours of compound treatment was used to screen Tox21 10K library compounds in HepG2 cells. The RealTime-Glo MT Cell Viability Assay is a nonlytic, homogeneous, bioluminescent method to measure cell viability in real time using a simple, plate-based method. The assay involves adding NanoLuc luciferase and a cell-permeant prosubstrate to cells in culture. Viable cells reduce the proprietary prosubstrate to generate a substrate for NanoLuc luciferase. This substrate diffuses from cells into the surrounding culture medium, where it is rapidly used by the NanoLuc Enzyme to produce a luminescent signal. The signal correlates with the number of viable cells, making the assay well suited for cytotoxicity studies.
Tox21 Assay Protocol Summary: The mixture of HepG2 cell suspension and reagents were dispensed at 600cells/6 ul/well in 1536-well tissue culture treated black solid bottom plates using a Multidrop dispenser. After the assay plates were incubated at a 37 C/5% CO2 incubator for 5 hours, 23 nL of compounds dissolved in DMSO, positive and negative controls was transferred to the assay plate by a pintool work station. The plates were incubated at 37 C for 40 hours. The luminescence intensity were measured at 0h, 8h, 16h, 24h, 32h and 40h time points using ViewLux plate reader during compound treatment.
On the % scale 0 is the no-effect control and ±100 the full control effect.

Compound	activity change, negative = cytotoxicity	Potency
Cn1sc(Cl)cc1=O	0.736%	
O=C(O)C1(c2ccc3c(c2)OC[C@H](Cc2ccc(-c4ccccc4)cc2)[C@H]3O)CCCC1	-22.4%	
CCCCCCC#N	-2.34%	
Nc1ccc([N+](=O)[O-])cc1[N+](=O)[O-]	-5.09%	
COP(=S)(OC)Oc1ccc([N+](=O)[O-])cc1Cl	-3.56%	
CO/N=C(/C(=O)OC)c1ccccc1COc1ccccc1C	-16%	
COP(=S)(OC)Oc1cc(Cl)c(I)cc1Cl	0.722%	
CCOP(=O)(OCC)SCCSCC		inactive
c1cc2ccc3cccc4ccc(c1)c2c34	-9.59%	
O=NN1CCCCCC1	2.64%	
Oc1ccc(Cl)c(Cl)c1Cl	-5.08%	
Cc1cc(=O)[nH]o1	2.38%	
CC(=O)[C@H]1CC[C@H]2[C@@H]3CC[C@H]4C[C@](C)(O)CC[C@]4(C)[C@H]3CC[C@]12C	0.614% [at 35.3 µM]	
COP(=S)(Oc1cc(Cl)c(Br)cc1Cl)c1ccccc1 (stereo not given)	-16.3%	
Cc1ccc(-c2c(Cl)nc(C#N)n2S(=O)(=O)N(C)C)cc1	-17.6%	
BrCCCCBr	4.07%	
C[C@H]1CNCCc2ccc(Cl)cc21	-0.818% [at 35.3 µM]	
C#CCOC(C(=O)OCCN(C)C)(c1ccccc1)c1ccccc1	-4.15% [at 35.3 µM]	
CC(Cl)C(C)Cl (stereo not given)	-0.0045%	
C[C@@H]1CC[C@H]2[C@@H](C)C(=O)O[C@@H]3O[C@@]4(C)CC[C@@H]1[C@]32OO4	0.877% [at 35.3 µM]	

Compound	activity change, negative = cytotoxicity	Potency
CC(=O)c1cc2c(cc1C)C(C)(C)C(C)CC2(C)C (stereo not given)	-16.8%	
O=C(Nc1ccccc1)Nc1cnns1	-18.4%	
N#Cc1cc(I)c(O)c(I)c1	-18.8%	
NNC(=O)c1cccnc1	-0.284%	
CCO[C@H]1O[C@@H]2OC3(C)CC[C@H]4[C@H](C)CC[C@@H]([C@H]1C)[C@@]24OO3	-3.23% [at 35.3 µM]	
Cc1ccc(N)cc1C	1.24%	
CCOP(=S)(OCC)Oc1nc(Cl)c(Cl)cc1Cl		inactive
CCOc1ccc(C(C)(C)COCc2cccc(Oc3ccccc3)c2)cc1	2.04%	
CCCCN=C=O	2.48%	
NC(=O)C(Cl)(Cl)Cl	-1.5%	
COc1cc(Cl)c(OC)cc1Cl	3.11%	
O=C(Nc1ccccc1)Nc1ccnc(Cl)c1	-23.7%	
CC(C)(C)C(O)C(Oc1ccc(Cl)cc1)n1cncn1 (stereo not given)	-12.4%	
O=S(=O)(O)C(F)(F)C(F)(F)C(F)(F)C(F)(F)F	8.61%	
C=CC(=O)OCCCCO	-21.6%	
Cn1cc[n+](C)c1 (tested in a mixture with another compound)	-2.09%	
C=CC(=O)NCNC(=O)C=C	2.84%	
CCOC(=O)C(Cl)C(C)=O (stereo not given)	1.22%	
ClC=C(Cl)Cl	2.42%	
CC1C(=O)C[C@]2(C(C)C)C[C@H]12 (stereo not given in full)	2.62%	
